# MmCpn inh = blocks the Methanococcus maripaludis chaperonin Mm-Cpn; purified Mm-Cpn ATPase, ADP Transcreener TR-FRET; 330,000 compounds, 0.031% hits; Potency, µM (doses to about 76.9 µM), inactives show at the top dose activity, negative = inhibition, usual class: inhibitors; active = well fitted inhibition curve with a large enough effect; inconclusive = small, poorly fitted or top-dose-only effect; note: potency is the fitted concentration of half-maximal effect; % is set by controls: 0 for no effect and ±100 for the full control effect; nearly all actives have a fitted effect of over 80% in size
#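 Eu-cryptate anti-ADP/ADP-d2 competition gives a ratio inversely related to ADP. Enzyme at 25 nM was pre-exposed to compound for 10 min, then given 10 uM ATP for 30 min, 37°C throughout.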
# gsp ag = agonists of gsp mutant (McCune-Albright syndrome) | gsp mutant cells, cAMP HTRF, 30 min | Potency, µM (doses to about 76.9 µM), inactives show at the highest dose activation (cAMP increase), actives largely listed as activators | 340,000 compounds, 0.13% hits; active = well fitted activation curve with a large enough effect; inconclusive = small, poorly fitted or top-dose-only effect, or another doubt; inactive = no such curve, though single readings can be large or run the other way; cell line not stated here;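 note: phosphodiesterase inhibitor Ro 20-1724 added with compounds to block cAMP breakdown; potency is the fitted concentration of half-maximal effect; nearly all actives have a fitted effect of over 60% in size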
#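 Cells stably selected in G418 were plated at 2000/well, grown 16-24 hr, then given compounds in DMSO with the PDE inhibitor […] (300 uM solution added) for 30 min at 37C; cAMP was read by HTRF.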
# gsp antag = antagonizes gsp, the McCune-Albright syndrome mutation; gsp-mutant cells, cAMP HTRF, 30 min; Potency, µM (series often up to 76.9 µM), for the others: at the highest dose activity change, negative = inhibition, most hits filed as inhibitors; 340,000 compounds, 0.4% hits; AID 624288; calls by dose curve; cell line not stated here;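 note: intracellular cAMP measured with PDE inhibitor Ro 20-1724 present during compound exposure; potency is the fitted concentration of half-maximal effect; % is set by controls: 0 for no effect and ±100 for the full control effect; nearly all actives have a fitted effect of over 65% in size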
#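 HTRF cAMP measurement after 30 min RT detection following 30 min, 37C compound treatment alongside […] (added as 300 uM solution) in G418-selected cells seeded at 2000/well and grown 16–24 h.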
# TSHR antag = blocks TSH signaling through the human TSH receptor. P16473. TSHR-expressing cells, TSH-stimulated cAMP HTRF, 2 h; active compounds read low. activity change, negative = inhibition, % at 11.5 µM. 330,000 compounds, 0.2% hits. AID 504810;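 active = activity change below a set negative limit, meaning inhibition stronger than a set level, cut at about -70% in these data; inconclusive = activity change between two set negative limits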; note: % is set by controls: 0 for no effect and ±100 for the full control effect
# Target sequence (P16473 whole entry, looked up): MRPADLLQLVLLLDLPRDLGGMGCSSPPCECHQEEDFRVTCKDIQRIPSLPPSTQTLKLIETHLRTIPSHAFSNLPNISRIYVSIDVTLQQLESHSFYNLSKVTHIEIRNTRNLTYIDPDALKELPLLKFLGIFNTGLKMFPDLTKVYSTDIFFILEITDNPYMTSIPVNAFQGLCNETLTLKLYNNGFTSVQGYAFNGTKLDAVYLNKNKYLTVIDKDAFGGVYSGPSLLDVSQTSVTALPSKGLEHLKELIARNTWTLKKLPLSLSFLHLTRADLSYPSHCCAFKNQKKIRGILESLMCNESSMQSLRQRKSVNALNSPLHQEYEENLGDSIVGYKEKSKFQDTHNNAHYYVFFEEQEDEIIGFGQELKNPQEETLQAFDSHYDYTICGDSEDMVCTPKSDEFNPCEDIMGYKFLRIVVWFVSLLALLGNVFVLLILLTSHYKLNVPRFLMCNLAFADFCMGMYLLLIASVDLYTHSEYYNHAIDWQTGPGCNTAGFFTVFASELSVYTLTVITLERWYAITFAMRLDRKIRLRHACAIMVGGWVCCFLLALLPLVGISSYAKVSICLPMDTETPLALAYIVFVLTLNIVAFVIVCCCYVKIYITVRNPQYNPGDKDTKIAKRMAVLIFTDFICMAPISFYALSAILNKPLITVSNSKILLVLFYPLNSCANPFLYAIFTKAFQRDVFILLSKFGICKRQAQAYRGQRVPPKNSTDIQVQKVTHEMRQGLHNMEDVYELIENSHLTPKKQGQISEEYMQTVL
#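 Read-out is FRET at 665 nm (cryptate excitation 337 nm) from a cryptate-tagged anti-cAMP antibody, competed by cell cAMP against cAMP-d2. Compounds are tested on freshly harvested TSHR cells challenged with 4nM TSH (EC80) for 2 hours at 37 deg C.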
# uPA surface inh = cell surface uPA generation inhibition; AID 540303; Potency, µM (highest dose often 38.3 µM), inactives show at the highest dose activity change, negative = inhibition, most hits filed as inhibitors; 330,000 compounds, 0.31% hits; cell surface uPA generation assay, qHTS; active = well fitted inhibition curve with a large enough effect; inconclusive = small, poorly fitted or top-dose-only effect; inactive = no such curve, though single readings can be large or run the other way; tested in mouse RAW 264.7 cells; note: potency is the fitted concentration of half-maximal effect; % is set by controls: 0 for no effect and ±100 for the full control effect; nearly all actives have a fitted effect of over 55% in size
# CCT chaperon mod = modulators of cytosolic chaperonin (CCT/TRiC) activity; purified chaperonin ATPase assay, HTRF ADP detection, 30 min; AID 651819; activity change, % (no concentration beside the values), hits read low; 360,000 compounds, 0.3% hits; in the data active = activity change below about -30%; note: % is set by controls: 0 for no effect and ±100 for the full control effect
#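 TRiC at 40 or 20 nM final (batch-dependent) in 30 mM Tris pH 7.4, 100 mM KCl, 5 mM MgCl2, 1 mM DTT, with compound at single 76 uM and 10 uM ATP, 30 min at 37 deg C. ADP detected by HTRF Transcreener, 665/615 ratio.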
# An asterisk follows results filed as active; ? = inconclusive; . = no result shown; [ ] = another dose, or the depositor's remark. Compounds with a hit are over-represented: about 1.2% of the library has one in this group of screens.
SMILES,MmCpn inh,gsp ag,gsp antag,TSHR antag,uPA surface inh,CCT chaperon mod
CCS(=O)(=O)Nc1ccc(C2=NN(C(=O)c3ccco3)C(c3cccc(F)c3)C2)cc1 (centres undefined),2.4%,-17.1%,22.4µM*,4.9,23.7%,0.3
CC(C)Cc1nc(SCC(=O)Nc2nnc(CC(C)C)s2)n[nH]1,0.6%,-11.5%[15.4 µM],2.6%,6.6,2.0%,-0.5
COc1cccc(Oc2cncnc2-c2ccc(OC)cc2O)c1,0.3%,14.2%,28.2µM*,-5.4,7.4%,-1.4
Cc1cc(/C=C2\SC(=S)NC2=O)c(C)n1-c1ccc(O)cc1,1.2%,-2.1%,31.6µM*,-48.0,-12.9%,-3.0
O=C(c1cc2c(s1)CCCC2)N1CCN(C(=O)C2CCCO2)CC1 (centres undefined),-0.4%,-18.7%,-7.8%,-6.1,.,-2.1
Cc1cn(C2OC(COC(=O)c3ccccc3)C(O)C2O)c(=O)[nH]c1=O (centres undefined),-0.7%,7.3%,0.9%,1.2,9.2%,-31.9*
CC(C)CCn1c(=O)c2ccccc2n2c(CCC(=O)NCC3CCCO3)nnc12 (centres undefined),-2.2%,31.6µM*,6.5%,-11.3,1.8%,1.4
CCC(C)[C@H](N)c1nnc(SCC(=O)Nc2ccc(C)cc2C)o1 (some centres undefined),1.2%,?,10.6%,-3.7,-6.3%,0.2
CCCC(=O)Nc1ccc2c(c1)nc(CN1CCN(C(=O)OCC)CC1)n2CC,2.9%,1.9%,12.6%,1.2,3.55µM*,-1.1
COCCCN1C(=O)C(=O)/C(=C(/O)c2ccc(S(=O)(=O)N3CCCCC3)cc2)C1c1cccc(OC)c1 (centres undefined),-1.6%,?,-8.1%,-8.7,-0.5%,-83.7*
Cc1ccc(S(=O)(=O)NC(=O)C2(C)CCN2C(=O)Cc2cc(F)ccc2F)nc1 (centres undefined),.,.,.,.,.,0.1
CCc1nnc(NC(=O)CCC(=O)N2CCN(Cc3ccccc3)CC2)s1,-0.2%,-23.7%,2.9%,-6.3,4.6%,-93.4*
CC(=O)c1ccc(OC(C)C)c(CSc2nc(O)cc(=O)[nH]2)c1,-9.4%,-11.7%,0.9%[15.4 µM],-9.0,4.1%,-3.7
CCCCNc1c(-c2ccc(OC)c(Sc3ccc(OC)cc3)c2)nc2ccccn12,-2.6%,.,?,-16.2,?,-3.7
Cc1c(CCC(=O)O)c(=O)oc2cc(O)ccc12,-11.7%,?,-5.3%,-5.1,-1.6%,-0.7
COc1cc(/C=C/C(=O)OCC(=O)N2c3ccccc3CC2C)cc(OC)c1OC (centres undefined),0.7%,?,-16.4%,-10.1,10µM*,-1.2
CCOC(=O)c1cnc(-n2nc(C)cc2C)nc1NCCO,0.6%,-16.0%,3.9%,3.2,.,-0.3
COc1ccc(-c2cnc3c(NC(C)=O)cc(-c4cc(F)ccc4OC)cn23)cc1OC,.,.,.,.,.,1.7
O=C1CC(=Nc2ccccc2)NN1c1ccccc1,0.6%,-25.8%,50.1µM*,15.2,-3.4%,0.9
O=C1OC2(c3ccccc31)c1cc(I)c(O)c(I)c1Oc1c2cc(I)c(O)c1I,31.6µM*,.,.,-113.8*,.,.
CC(C)(C)SCCNC(=O)CN1C(=O)c2cccc3cccc1c23,-1.3%,3.5%,-1.3%,-6.0,0.0%,-0.5
Cc1cc2c(=O)oc(-c3ccc(F)cc3)nc2s1,1.2%,-1.8%[15.4 µM],-11.8%,-3.6,-10.7%,-2.9
Cc1nc2ccc(S(=O)(=O)Nc3cccc(-c4nc5cccnc5s4)c3C)cc2s1,?,12.2%,35.5µM*,-32.9,-7.1%,-1.2
CCOC(=O)N1CCN(C(=O)CSCC(=O)Nc2nc(-c3ccc(C)cc3)cs2)CC1,3.9%,-3.7%,31.6µM*,14.2,-16.4%,0.0
c1ccc(-c2csc(-c3ccncc3)n2)cc1,-0.9%,7.6%[15.4 µM],-0.5%,-15.5,3.4%,1.2
CCN1C(=O)[C@H]2[C@@H](c3ccc(-c4ccc(Cl)c(Cl)c4)c(OC)c3)N[C@@](Cc3ccccc3)(C(=O)OC)[C@H]2C1=O,-2.4%,-36.0%,-7.8%,-0.3,6.8%,-58.1*

# Assay outcomes as filed in PubChem BioAssay.
